From PubChem BioAssay AID2685 (National Center for Advancing Translational Sciences (NCATS), 2010)
The campaign covered roughly 320,000 compounds. About 2,100 (0.66%) were called active. Another 53% or so got no clear call; they are omitted. The sample holds actives, similar compounds and a random draw of the others, so the mix is not that of the screen. The call rests on the fitted dose curve; in most records, active means well fitted inhibition curve with a large enough effect in the signal ratio, with a control signal flat (not every such curve was filed as active); inconclusive means small, poorly fitted or top-dose-only effect, or effect the other way, or a change in a side signal; inactive means flat fitted curve, though single readings scatter; the % refers to the signal ratio.
Potency means the concentration at half of the fitted maximal effect.

Assay: qHTS Assay for Lipid Storage Modulators in Drosophila S3 Cells;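 on cell number change: cells counted by Cell Tracker Red CMTPX staining in the red channel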; on lipid storage change, negative = inhibition: on the % scale 0 is the no-effect control and ±100 the full control effect
Conditions: BODIPY lipid droplet fluorescence, 18-24 h, cells fed with added oleic acid; cell number change: measured here: cell count max response; series mostly up to 46.1 µM; lipid storage change, negative = inhibition: at the top concentration
Method in brief: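 Drosophila S3 cells got compounds at several concentrations plus oleic acid (400 uM solution). Laser-scanning cytometry with 488 nm excitation read lipid droplets at 500-530 nm and cells at 575-640 nm. Percent activity was relative to 20 uM Triacsin C.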
For O=C(COc1ccc([N+](=O)[O-])cc1)N1CCc2ccccc2C1, the “lipid storage change, negative = inhibition” value was 14.6% (inactive) and the cell number change was 20%. For O=c1[nH]c(C2CCN(S(=O)(=O)c3ccccc3)CC2)nc2c1nnn2Cc1cccc(Cl)c1, the “outcome” value was “inactive” and the cell number change was 26.3%. In the case of CCOC(=O)C1CCN(C(c2cccc(F)c2)c2sc3nc(C)nn3c2O)CC1 (stereo not given), the “lipid storage change, negative = inhibition” value is reported as 1.57% (inactive) and the cell number change is reported as 9.03%. In the case of COc1ccc2cc(CCNC(=O)c3cccc([N+](=O)[O-])c3)c(=O)[nH]c2c1, the “lipid storage change, negative = inhibition” value is reported as 1.68% (inactive) and the cell number change is reported as 9.49%. In the case of COc1ccc2[nH]c3c(=O)n(CCCC(=O)NC4CCC(C)CC4)c(=S)[nH]c3c2c1 (stereo not given), the Potency is reported as 2.31 µM (active) and the cell number change is reported as 6.49%. For COc1ccc(NC(=O)c2ccccc2N2C(=O)C3C4C=CC(C5CC45)C3C2=O)c(OC)c1 (stereo not given), the “lipid storage change, negative = inhibition” value was -7% (inactive) and the cell number change was -15.3%. With CCOC(=O)c1ccc(NC(=O)CSc2nnc(CNC(=O)c3ccco3)o2)cc1 the Potency was 3.66 µM (active) and the cell number change was -21.5%. For CCn1c(=S)sc2c(=O)n(CC(=O)Nc3ccccc3)c(C)nc21, the “lipid storage change, negative = inhibition” value was -5.27% (inactive) and the cell number change was 22.9%. For CCOC(=O)c1c(NC(=O)CN2C(=O)NC3(CCCCC3C)C2=O)sc(C)c1C (stereo not given), the “outcome” value was “inactive” and the cell number change was -4.46%. For O=C(NCC(O)c1ccc2ccccc2c1)c1c(F)cccc1F (stereo not given), the “lipid storage change, negative = inhibition” value was 10.9% (inactive) and the cell number change was 4.67%. With CCOC(=O)c1nnn(-c2nonc2N)c1CSc1nnc(N)s1 the “lipid storage change, negative = inhibition” value was -3.22% (inactive). For Cc1ccc(-c2csc(NC(=O)c3cccc(S(=O)(=O)N4CCN(C)CC4)c3)n2)cc1, the “lipid storage change, negative = inhibition” value was 12.3% (inactive) and the cell number change was 13%. With O=C(NC(N1CCOCC1)C(Cl)(Cl)Cl)c1cc([N+](=O)[O-])cc([N+](=O)[O-])c1 (stereo not given) the “lipid storage change, negative = inhibition” value was 2.11% (inactive). In the case of O=c1oc2ccc(F)cc2c2c1C1O[C@](c3ccsc3)(Cc3c1ccc1ccccc31)O2, the cell number change is reported as 2.65% and the lipid storage change, negative = inhibition is reported as 17.6% [at 9.22 µM] (inactive). In the case of O=C(CC1Sc2ccccc2NC1=O)Nc1cccc(-c2nnc3n2CCCCC3)c1 (stereo not given), the “lipid storage change, negative = inhibition” value is reported as 1.89% (inactive) and the cell number change is reported as 4.38%. With COc1cc(S(=O)(=O)N2CCC(c3nc4ccccc4s3)CC2)ccc1S(=O)(=O)N1CC(C)CC(C)C1 (stereo not given) the “lipid storage change, negative = inhibition” value was 5.49% (inactive) and the cell number change was 0.159%. In the case of O=C1C(Cl)=C(N2CCCC2)C(=O)N1c1ccccc1F, the Potency is reported as 1.46 µM (active) and the cell number change is reported as 2.93%. With Cc1ccc(/C=N/NC(=O)c2ccc(C(=O)N/N=C/c3ccc(C)s3)o2)s1 the “lipid storage change, negative = inhibition” value was -1.54% (inactive) and the cell number change was 10.7%. For C/C(=N\NC(=O)Cc1c(Cl)cccc1Cl)c1cccnc1, the “outcome” value was “inactive”. With O=S(=O)(/N=C(\c1ccccc1F)N1CCCCC1)c1ccccc1 the “lipid storage change, negative = inhibition” value was -4.68% (inactive) and the cell number change was -0.464%. In the case of N#CCCN1CCN(S(=O)(=O)c2ccc(S(=O)(=O)NC3CC3)cc2)CC1, the “lipid storage change, negative = inhibition” value is reported as 23.6% (inactive) and the cell number change is reported as 17.2%. With Cc1ccc(NC(=O)c2cccs2)cc1 the “outcome” value was “inactive” and the cell number change was 20.8%. With CC(=O)N1CCN(CCN=CC2=C(O)CC(c3cccs3)CC2=O)CC1 (stereo not given) the Potency was 20.6 µM (active) and the cell number change was -26.6%. In the case of O=C(NCCN1CCCCC1)Nc1cccc(F)c1, the “lipid storage change, negative = inhibition” value is reported as 15.7% (inactive) and the cell number change is reported as -5.7%. With CCc1cccc(NC(=O)NC(=O)Cn2nnc(C(=O)OC)c2C(=O)OC)c1 the “lipid storage change, negative = inhibition” value was 23.6% (inactive) and the cell number change was 1.8%. For COc1ccc2nc(NNC(=O)c3cc(=O)c4ccccc4o3)sc2c1, the Potency was 5.17 µM (active) and the cell number change was 1.29%. With C=CCNC(=S)NNC(=O)C(CCCC)CC(O)COCC(C)C (stereo not given) the “lipid storage change, negative = inhibition” value was 7.02% (inactive) and the cell number change was 6.35%. With COc1ccc(N(CC(=O)N/N=C/c2cc3ccc(OC)cc3nc2Cl)S(=O)(=O)c2ccccc2)cc1 the “lipid storage change, negative = inhibition” value was 6.18% (inactive) and the cell number change was 5.98%. In the case of Cn1c(OCc2ccc3c(c2)OCO3)nc2c1c(=O)n(Cc1ccc(Cl)c(Cl)c1)c(=O)n2C, the “lipid storage change, negative = inhibition” value is reported as -1.56% (inactive) and the cell number change is reported as 10.2%. In the case of COCCNC(=O)C(C)Oc1ccccc1 (stereo not given), the “lipid storage change, negative = inhibition” value is reported as 20.9% (inactive) and the cell number change is reported as 20.2%. In the case of Cc1c(N(C(=O)c2cnccn2)C2(C(=O)NC3CCCC3)CCCCC2)c(=O)n(-c2ccccc2)n1C, the “outcome” value is reported as “inactive” and the cell number change is reported as -4%. For CC(C)Nc1nc2n(c(=O)n1)CCN2C(C)C, the Potency was 4.11 µM (active) and the cell number change was 0.328%. With O=C1Nc2c(c(=O)[nH]c(=O)n2-c2ccccc2F)C(C(F)(F)F)(C(F)(F)F)N1 the “lipid storage change, negative = inhibition” value was -3.91% (inactive) and the cell number change was 12.5%. With CCCSc1ccc([C@@H]2[C@H]3C(=O)N(CC)C(=O)[C@H]3[C@]3(C(=O)OC)CCCN23)cc1OC the “lipid storage change, negative = inhibition” value was 14.4% (inactive) and the cell number change was 11.7%. With COC(=O)c1ccc(N2CCN(c3ccccc3)CC2)c(N)c1 the “lipid storage change, negative = inhibition” value was 0.528% (inactive) and the cell number change was 6.3%. In the case of CC(C)C(NC(=O)COc1ccccc1)C(=O)O (stereo not given), the Potency is reported as 32.6 µM (active) and the cell number change is reported as -18.5%. With COC(=O)Cn1nc(-c2ccc(C)cc2)c2ccccc2c1=O the “lipid storage change, negative = inhibition” value was 3.29% (inactive) and the cell number change was 9.56%. In the case of Cc1ccc(C(=O)OCC(=O)NCCNC(=O)COC(=O)c2ccc(C)o2)o1, the cell number change is reported as 26.3% and the outcome is reported as “inactive [at 0.0737 µM]”. For Nc1nc(-c2ccccc2)cn1/N=C/c1ccccc1, the “lipid storage change, negative = inhibition” value was 18.1% (inactive) and the cell number change was 9.59%. In the case of N=c1oc2c3c4c(cc2cc1C(=O)Nc1ccccc1)CCCN4CCC3, the Potency is reported as 5.8 µM (active) and the cell number change is reported as 5.35%. For CCN1CCN(S(=O)(=O)Cc2ccccc2Cl)CC1, the “lipid storage change, negative = inhibition” value was -13.1% (inactive) and the cell number change was -8.44%. With COc1cc(CC(=O)OCC(=O)Nc2ccc(S(=O)(=O)N3CCCC3)cc2)cc(OC)c1OC the “lipid storage change, negative = inhibition” value was 10.3% (inactive) and the cell number change was -19.3%. With S=C(NCCc1ccccc1)NN=C1CCCCCC1 the “outcome” value was “inactive” and the cell number change was -23.7%. In the case of Cc1ccc(-c2nn(CC(=O)O)c(=O)c3ccccc23)cc1, the “lipid storage change, negative = inhibition” value is reported as 4.71% (inactive) and the cell number change is reported as -4.34%.
